Experimental data: PubChem BioAssay (Tox21)
Records with an inconclusive call do not appear. Calls of active or inactive are those of the source. Unless noted, calls come from the whole dose curve; as a rule, active = well fitted curve in the direction sought with a large enough effect in the repeat runs; inconclusive = weak or mixed curves; inactive = no such curve, though single readings can be large; an effect the other way counts as inactive or inconclusive.

Columns and labels:
[1] = qHTS assay to identify small molecule antagonists of the thyroid receptor (TR) signaling pathway (AID 743065); note: series mostly up to about 70 µM; nearly all actives have a fitted effect of over 55% in size
Outline: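 Antagonism measured as loss of luciferase signal in GH3 cells stably carrying a TRE-luciferase reporter, co-treated with compound and T3 (1 nM final) for 23.5 h at 37 C. Viability was read in the same well by CellTiter-Fluor.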

[2] = test system: thyroid hormone receptor (rat, GH3 cells); test: qHTS assay to identify small molecule agonists of the thyroid receptor (TR) signaling pathway (AID 743066; calls by dose curve)
[3] = qHTS assay to identify small molecule antagonists of the estrogen receptor alpha (ER-alpha) signaling pathway - cell viability counter screen (AID 743074; calls by dose curve;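 note: HEK293 cells carrying ER-alpha-UAS-bla reporter stimulated with 17beta-estradiol; nearly all actives have a fitted effect of over 45% in size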)
[4] = qHTS assay to identify small molecule antagonists of the estrogen receptor alpha (ER-alpha) signaling pathway using the BG1 cell line - cell viability counter screen (AID 743081);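 note: compound given together with 17beta-estradiol as the ER stimulus; series mostly up to about 70 µM; nearly all actives have a fitted effect of over 45% in size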
Aromatase (Homo sapiens) = Aromatase (Homo sapiens) (UniProt P11511); test: qHTS assay to identify aromatase inhibitors (AID 743083); note: series mostly up to about 70 µM; nearly all actives have a fitted effect of over 55% in size
Sequence of Aromatase (Homo sapiens) (P11511 whole entry, looked up): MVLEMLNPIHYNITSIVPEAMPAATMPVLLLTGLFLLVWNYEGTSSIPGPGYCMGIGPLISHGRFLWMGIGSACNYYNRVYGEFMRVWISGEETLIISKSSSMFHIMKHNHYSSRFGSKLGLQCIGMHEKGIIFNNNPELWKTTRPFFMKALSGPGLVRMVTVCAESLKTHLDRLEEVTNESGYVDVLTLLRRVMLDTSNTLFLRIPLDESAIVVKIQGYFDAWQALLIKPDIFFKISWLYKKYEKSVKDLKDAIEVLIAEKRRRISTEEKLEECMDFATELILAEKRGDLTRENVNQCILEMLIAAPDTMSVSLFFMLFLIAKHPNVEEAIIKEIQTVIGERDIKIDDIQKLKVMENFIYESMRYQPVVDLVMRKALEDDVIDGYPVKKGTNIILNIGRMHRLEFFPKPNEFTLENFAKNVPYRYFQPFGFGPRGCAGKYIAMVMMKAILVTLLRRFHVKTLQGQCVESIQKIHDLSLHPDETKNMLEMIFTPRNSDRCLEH

[5] = qHTS assay to identify aromatase inhibitors - cell viability counter screen (AID 743084);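 note: cells stimulated with testosterone during compound exposure; nearly all actives have a fitted effect of over 55% in size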
[6] = target: Aryl hydrocarbon receptor (Homo sapiens) (UniProt P35869); test: qHTS assay to identify small molecule that activate the aryl hydrocarbon receptor (AhR) signaling pathway (AID 743085);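 note: HG2L7.5c1 human HepG2 liver cells with stably integrated DRE-driven firefly reporter; series mostly up to about 70 µM; nearly all actives have a fitted effect of over 15% in size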
Sequence of Aryl hydrocarbon receptor (Homo sapiens) (P35869 whole entry, looked up): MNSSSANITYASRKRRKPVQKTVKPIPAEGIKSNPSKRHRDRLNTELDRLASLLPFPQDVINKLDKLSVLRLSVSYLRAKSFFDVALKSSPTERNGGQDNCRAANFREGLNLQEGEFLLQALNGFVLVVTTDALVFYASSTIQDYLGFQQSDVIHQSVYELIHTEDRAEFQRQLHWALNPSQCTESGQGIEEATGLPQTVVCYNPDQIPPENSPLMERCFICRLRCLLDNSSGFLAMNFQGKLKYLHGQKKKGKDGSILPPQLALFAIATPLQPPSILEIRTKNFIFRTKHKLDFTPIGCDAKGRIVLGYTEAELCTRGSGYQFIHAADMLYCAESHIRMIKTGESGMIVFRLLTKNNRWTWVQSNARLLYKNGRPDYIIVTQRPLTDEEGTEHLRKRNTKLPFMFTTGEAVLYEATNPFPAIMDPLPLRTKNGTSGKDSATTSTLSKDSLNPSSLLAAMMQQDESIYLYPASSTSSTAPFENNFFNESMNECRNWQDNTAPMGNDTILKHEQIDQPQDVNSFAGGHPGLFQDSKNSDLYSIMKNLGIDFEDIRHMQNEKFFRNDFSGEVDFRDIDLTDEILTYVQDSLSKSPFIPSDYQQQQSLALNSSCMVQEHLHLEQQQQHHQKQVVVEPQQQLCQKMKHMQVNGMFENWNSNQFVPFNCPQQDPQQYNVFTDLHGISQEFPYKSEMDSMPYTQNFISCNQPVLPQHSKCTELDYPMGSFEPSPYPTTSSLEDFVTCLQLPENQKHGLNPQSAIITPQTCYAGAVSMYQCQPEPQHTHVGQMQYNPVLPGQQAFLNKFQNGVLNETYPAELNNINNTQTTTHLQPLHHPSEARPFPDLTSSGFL
Outline: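 Compounds were tested in HepG2 hepatocellular carcinoma cells harbouring a stably integrated luciferase gene under control of 20 DREs. Increased reporter signal after 24 h treatment at 37C was taken as AhR activation.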

[7] = target: Peroxisome proliferator-activated receptor gamma (Homo sapiens) (UniProt P37231); test: qHTS assay to identify small molecule agonists of the peroxisome proliferator-activated receptor gamma (PPARg) signaling pathway (AID 743094; active = well fitted activation curve with a large enough effect in the signal ratio in the repeat runs, not every such curve was filed as active; the % refers to the signal ratio)
Sequence of Peroxisome proliferator-activated receptor gamma (Homo sapiens) (P37231 whole entry, looked up): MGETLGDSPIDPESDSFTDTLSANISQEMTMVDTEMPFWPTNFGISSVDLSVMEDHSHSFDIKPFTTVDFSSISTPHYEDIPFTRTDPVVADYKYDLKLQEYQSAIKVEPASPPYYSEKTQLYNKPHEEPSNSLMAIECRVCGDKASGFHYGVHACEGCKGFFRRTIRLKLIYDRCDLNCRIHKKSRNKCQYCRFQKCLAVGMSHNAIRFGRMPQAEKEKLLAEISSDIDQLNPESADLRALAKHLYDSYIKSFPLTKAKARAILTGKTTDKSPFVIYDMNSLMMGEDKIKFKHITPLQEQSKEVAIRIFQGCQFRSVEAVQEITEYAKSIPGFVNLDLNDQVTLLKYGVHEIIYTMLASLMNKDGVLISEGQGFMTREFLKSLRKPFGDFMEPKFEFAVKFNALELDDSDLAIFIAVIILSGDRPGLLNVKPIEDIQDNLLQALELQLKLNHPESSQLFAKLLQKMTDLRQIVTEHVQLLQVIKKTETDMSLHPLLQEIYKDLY
Outline: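 Compounds dissolved in DMSO were added to PPARg UAS-bla HEK293H cells for 17 h at 37C, and reporter expression was quantified by fluorescence intensity after 1 h with LiveBLAzer B/G FRET substrate.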

[8] = target: Peroxisome proliferator-activated receptor gamma (Homo sapiens) (UniProt P37231); test: qHTS assay to identify small molecule antagonists of the peroxisome proliferator-activated receptor gamma (PPARg) signaling pathway (AID 743191; calls by dose curve; note: series mostly up to about 63 µM; nearly all actives have a fitted effect of over 30% in size)
Outline: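 Beta-lactamase reporter under UAS control in HEK293H PPARg-bla cells; compound treatment 17 h at 37C. Read-out: fluorescence intensity after 1 h room-temperature incubation with LiveBLAzer B/G FRET substrate.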

[9] = qHTS assay to identify small molecule antagonists of the peroxisome proliferator-activated receptor gamma (PPARg) signaling pathway - cell viability counter screen (AID 743194); note: nearly all actives have a fitted effect of over 55% in size
Outline: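 Viability was measured as CellTiter-Glo luminescence in GeneBLAzer PPARg UAS-bla HEK293H cells. These cells had been exposed 17 h at 37 C to compounds together with rosiglitazone at 50 nM final, with the beta-lactamase readout taken in the same wells.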

[10] = qHTS assay for small molecule agonists of the antioxidant response element (ARE) signaling pathway (AID 743202; active = well fitted activation curve with a large enough effect in the signal ratio in the repeat runs, not every such curve was filed as active; the % refers to the signal ratio)
Outline: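 Quantitative high-throughput format in HepG2 cells bearing an integrated ARE-beta-lactamase reporter. Compound exposure lasted 16 h at 37 C, and fluorescence was read 2 h after adding LiveBLAzer B/G substrate at room temperature.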

[11] = qHTS assay for small molecule agonists of the antioxidant response element (ARE) signaling pathway - cell viability counter screen (AID 743203; calls by dose curve; note: nearly all actives have a fitted effect of over 55% in size)
Outline: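 Following 16 hrs of compound treatment at 37C, HepG2 cells with an ARE-controlled beta-lactamase gene were lysed with CellTiter-Glo. Luminescence was read after 30 min at room temperature.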

[12] = qHTS assay for small molecule activators of the heat shock response signaling pathway - cell viability counter screen (AID 743209); note: nearly all actives have a fitted effect of over 50% in size
Outline: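 Readout: CellTiter-Glo luminescence, 30 min at room temperature. System: HSE-bla HeLa cells, 1500/well, plated overnight. Treatment: compounds in DMSO, 5 h at 37 C.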

[13] = qHTS assay for small molecule activators of the heat shock response signaling pathway (AID 743210; active = well fitted activation curve with a large enough effect in the signal ratio in the repeat runs, with a control signal flat, not every such curve was filed as active; the % refers to the signal ratio;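 note: HeLa cells with beta-lactamase reporter driven by heat shock elements; series mostly up to about 63 µM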)
Outline: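 HeLa HSE-bla cells, overnight plating; cpd in DMSO 5 h, 37 C; LiveBLAzer B/G FRET substrate 2.5 h RT; fluorescence intensity read.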

[14] = qHTS assay to identify small molecule that activate the aryl hydrocarbon receptor (AhR) signaling pathway - cell viability counter screen (AID 743086);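 note: HepG2 liver cells carrying the AhR DRE luciferase reporter; series mostly up to about 70 µM; nearly all actives have a fitted effect of over 45% in size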
Outline: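 Cytotoxicity counter screen: CellTiter-Fluor signal (30 min, 37 C) in 4000 HepG2 cells/well carrying the DRE-luciferase reporter, following 24 h compound exposure at 37 C.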

[15] = target: Estrogen receptor (Homo sapiens) (UniProt P03372); test: qHTS assay to identify small molecule antagonists of the estrogen receptor alpha (ER-alpha) signaling pathway (AID 743069; active = well fitted curve in the direction sought with a large enough effect in the signal ratio in the repeat runs, not every such curve was filed as active; the % refers to the signal ratio)
Sequence of Estrogen receptor (Homo sapiens) (P03372 whole entry, looked up): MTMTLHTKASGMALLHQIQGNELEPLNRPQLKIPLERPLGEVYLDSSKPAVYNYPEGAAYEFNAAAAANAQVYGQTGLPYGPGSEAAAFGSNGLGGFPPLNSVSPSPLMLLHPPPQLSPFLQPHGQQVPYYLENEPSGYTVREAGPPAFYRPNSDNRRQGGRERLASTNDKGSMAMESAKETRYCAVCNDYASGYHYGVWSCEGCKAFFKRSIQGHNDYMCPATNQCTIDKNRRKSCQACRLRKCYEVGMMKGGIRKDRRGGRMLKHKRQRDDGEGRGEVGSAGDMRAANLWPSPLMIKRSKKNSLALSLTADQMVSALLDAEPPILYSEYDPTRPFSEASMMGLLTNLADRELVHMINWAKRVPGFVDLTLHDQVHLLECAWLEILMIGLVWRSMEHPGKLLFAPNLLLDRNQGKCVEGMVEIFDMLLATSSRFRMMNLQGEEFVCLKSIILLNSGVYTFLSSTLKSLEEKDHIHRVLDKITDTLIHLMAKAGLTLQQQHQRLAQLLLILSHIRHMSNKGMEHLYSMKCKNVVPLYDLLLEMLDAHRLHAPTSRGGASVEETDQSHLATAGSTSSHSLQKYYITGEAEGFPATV
Outline: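 ER-alpha-UAS-bla GripTite HEK293 line; 2% charcoal-stripped FBS overnight; plated, 4 hr 37C/5% CO2; cpd in DMSO + 17beta-estradiol, 18 hr 37C; LiveBLAzer B/G FRET substrate 2 hr RT; fluorescence intensity.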

[16] = target: Estrogen receptor (Homo sapiens) (UniProt P03372); test: qHTS assay to identify small molecule agonists of the estrogen receptor alpha (ER-alpha) signaling pathway (AID 743075; calls by dose curve;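 note: HEK293 GripTite cells with ER-alpha and UAS-driven beta-lactamase reporter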)
[17] = target: Estrogen receptor (Homo sapiens) (UniProt P03372); test: qHTS assay to identify small molecule agonists of the estrogen receptor alpha (ER-alpha) signaling pathway using the BG1 cell line (AID 743079); note: nearly all actives have a fitted effect of over 20% in size
[18] = qHTS assay to identify small molecule antagonists of the estrogen receptor alpha (ER-alpha) signaling pathway using the BG1 cell line (AID 743080; calls by dose curve;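 note: BG1 cells stimulated with 17beta-estradiol alongside compound; series mostly up to about 70 µM; nearly all actives have a fitted effect of over 25% in size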)
Outline: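 BG1-Luc-4E2 cells (endogenous full-length ER-alpha, 4xERE luciferase) hormone-starved 5 days in charcoal-stripped FBS, plated 4,000/well for 24 h, then compound plus 17beta-estradiol for 21.5 h at 37 C; ONE-Glo luminescence read.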

Measured: Potency

OCC(O)CN1CCN(c2ccccc2)CC1 (stereo unspecified)
inactive: [1] | [2] | [3] | [4] | Aromatase (Homo sapiens) | [5] | [6] | [7] | [8] | [9] | [10] | [11] | [12] | [13]

CC(C)NCC(O)c1ccc2ccccc2c1 (stereo unspecified)
inactive: [1] | [2] | [3] | [4] | Aromatase (Homo sapiens) | [5] | [6] | [14] | [7] | [9] | [10] | [11] | [12]

CC(=O)CCc1ccc(OC(C)=O)cc1
inactive: [1] | [2] | [15] | [3] | [16] | [17] | [18] | [4] | Aromatase (Homo sapiens) | [5] | [6] | [14] | [7] | [8] | [9] | [10] | [12] | [13]

O=[N+]([O-])c1c(Cl)cc(Cl)cc1Cl
inactive: [1] | [2] | [3] | [4] | Aromatase (Homo sapiens) | [5] | [6] | [14] | [7] | [9] | [10] | [11] | [12]

CC1(C)Oc2ccc(C#N)cc2[C@@H](N2CCCC2=O)[C@@H]1O
inactive: [1] | [2] | [15] | [3] | [16] | [17] | [4] | Aromatase (Homo sapiens) | [5] | [6] | [7] | [8] | [9] | [10] | [11] | [12] | [13]

OC[C@H]1O[C@@H](O[C@@H]2[C@@H](CO)O[C@](O)(CO)[C@H]2O)[C@H](O)[C@@H](O)[C@H]1O
inactive: [1] | [2] | [15] | [3] | [16] | [17] | [18] | [4] | Aromatase (Homo sapiens) | [5] | [14] | [7] | [8] | [9] | [10] | [11] | [12] | [13]

CCCCOC(=O)[C@H](C)O
inactive: [1] | [2] | [15] | [3] | [16] | [17] | [18] | [4] | Aromatase (Homo sapiens) | [5] | [6] | [14] | [7] | [8] | [9] | [11] | [12] | [13]

CCC(=O)c1c(O)cc(O)cc1O
inactive: [1] | [2] | [15] | [3] | [16] | [17] | [18] | [4] | Aromatase (Homo sapiens) | [5] | [7] | [8] | [9] | [11] | [12] | [13]

O=C1OCCO1
inactive: [1] | [2] | [15] | [3] | [16] | [17] | [4] | Aromatase (Homo sapiens) | [5] | [14] | [7] | [8] | [12] | [13]
